Several values for one entry are separate records, joined by “and”; a condition that tells them apart may be missing. Equal entries are not always repeated. In all, about 5,500 compounds went through this assay and about 2,000 (36%) were called active. Not shown: some 18% with an inconclusive outcome. Cut-off read from the data, not from the text of the source: active = normalized growth mostly below about 0.91 (no sharp cut-off); inconclusive = no clear call, values can overlap the other calls; inactive = mostly above about 0.92. The list shows a part of the results.
Assay: chemical genetic growth profiling, strain panel (AID 1159580);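 note: tested at 20 µM; growth read once vehicle control cultures reached saturation at 30 °C; 1 = growth at the plate median or of vehicle wells; lower values mean less growth of the strain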
Settings: S. cerevisiae deletion strains, growth OD
[1] = locus YMR307W, strain GAS1, stronger effect = lower value
[2] = locus YPL055C, strain LGE1, stronger effect = lower value

Measured: normalized growth

CC(N)Cc1c[nH]c2ccc(O)cc12 (centres undefined)
inactive: locus YAL013W, strain DEP1, stronger effect = lower value 1.02 | locus YAL040C, strain CLN3, stronger effect = lower value 1 | locus YCL061C, strain MRC1 (second series), stronger effect = lower value 1 | locus YDR363W, strain ESC2, stronger effect = lower value 1.03 | locus YER002W, strain NOP16, stronger effect = lower value 1 | [1] 1 | locus YNL153C, strain GIM3, stronger effect = lower value 1.01 | locus YNL175C, strain NOP13, stronger effect = lower value 1.01 | locus YNL197C, strain WHI3, stronger effect = lower value 1.04 | locus YNL224C, strain SQS1, stronger effect = lower value 1.02 | locus YOR083W, strain WHI5 (second series), stronger effect = lower value 1.01 | [2] 1.01

CC[C@@H](CO)NCCN[C@@H](CC)CO
inactive: locus YAL021C, strain ccr4, stronger effect = lower value 1.01 | locus YAL026C, strain drs2, stronger effect = lower value 1 | locus YAL030W, strain snc1, stronger effect = lower value 1.01 | locus YBL061C, strain skt5, stronger effect = lower value 1.02 | locus YBR009C, strain hhf1, stronger effect = lower value 1 | locus YBR021W, strain FUR4, stronger effect = lower value 1.02 | locus YBR023C, strain chs3, stronger effect = lower value 1.04 | locus YBR171W, strain sec66, stronger effect = lower value 1.02 | locus YBR229C, strain ROT2, stronger effect = lower value 1.01 | locus YBR231C, strain swc5, stronger effect = lower value 0.968 | locus YBR279W, strain paf1, stronger effect = lower value 1.02 | locus YCL011C, strain gbp2, stronger effect = lower value 1.03 | locus YCL016C, strain dcc1, stronger effect = lower value 1.04 | locus YCL029C, strain bik1, stronger effect = lower value 1 | locus YCL061C, strain MRC1, stronger effect = lower value 1.03 | locus YCL069W, strain vba3, stronger effect = lower value 1 | locus YCR088W, strain abp1, stronger effect = lower value 1.01 | locus YDL005C, strain med2, stronger effect = lower value 1 | locus YDL035C, strain GPR1, stronger effect = lower value 1.02 | locus YDL040C, strain nat1, stronger effect = lower value 1 | locus YDL074C, strain BRE1, stronger effect = lower value 1.04 | locus YDL101C, strain DUN1, stronger effect = lower value 1.02 | locus YDL134C, strain PPH21, stronger effect = lower value 1.02 | locus YDL185W, strain tfp1, stronger effect = lower value 1 | locus YDL192W, strain arf1, stronger effect = lower value 1 | locus YDR001C, strain nth1, stronger effect = lower value 1.01 | locus YDR069C, strain doa4, stronger effect = lower value 0.996 | locus YDR101C, strain arx1, stronger effect = lower value 0.987 | locus YDR137W, strain rgp1, stronger effect = lower value 1.01 | locus YDR150W, strain NUM1, stronger effect = lower value 1 | locus YDR159W, strain sac3, stronger effect = lower value 0.959 | locus YDR162C, strain NBP2, stronger effect = lower value 1.01 | locus YDR195W, strain ref2 0.964 | locus YDR297W, strain sur2, stronger effect = lower value 1.02 | locus YDR318W, strain mcm21, stronger effect = lower value 1.01 | locus YDR334W, strain swr1, stronger effect = lower value 1.01 | locus YDR335W, strain msn5, stronger effect = lower value 1.01 | locus YDR388W, stronger effect = lower value 1 | locus YDR392W, strain spt3, stronger effect = lower value 0.985 | locus YDR502C, strain sam2, stronger effect = lower value 1.03 | locus YEL003W, strain gim4, stronger effect = lower value 0.999 | locus YEL037C, strain rad23, stronger effect = lower value 1.01 | locus YEL061C, strain CIN8 (second series), stronger effect = lower value 1.01 | locus YEL061C, strain CIN8, stronger effect = lower value 1.01 | locus YER015W, strain faa2, stronger effect = lower value 1.01 | locus YER016W, strain bim1, stronger effect = lower value 0.985 | locus YER110C, stronger effect = lower value 1.01 | locus YER111C, strain swi4, stronger effect = lower value 1.01 | locus YER155C, strain BEM2 (second series), stronger effect = lower value 0.999 | locus YER155C, strain BEM2, stronger effect = lower value 1.01 | locus YER167W, strain BCK2, stronger effect = lower value 1.01 | locus YFR010W, strain ubp6, stronger effect = lower value 1 | locus YGL078C, strain dbp3, stronger effect = lower value 1 | locus YGL086W, strain mad1, stronger effect = lower value 0.988 | locus YGL167C, strain pmr1, stronger effect = lower value 1.01 | locus YGL173C, strain kem1, stronger effect = lower value 1.01 | locus YGL227W, strain vid30, stronger effect = lower value 1.02 | locus YGL240W, strain doc1, stronger effect = lower value 0.995 | locus YGL248W, strain PDE1, stronger effect = lower value 1.02 | locus YGL253W, strain hxk2, stronger effect = lower value 0.999 | locus YGR078C, strain PAC10, stronger effect = lower value 1.01 | locus YGR135W, strain pre9, stronger effect = lower value 1.04 | locus YGR229C, strain SMI1, stronger effect = lower value 1.02 | locus YGR252W, strain gcn5, stronger effect = lower value 1.04 | locus YHR013C, strain ard1, stronger effect = lower value 1.04 | locus YHR027C, strain rpn1, stronger effect = lower value 1 | locus YHR030C, strain SLT2, stronger effect = lower value 1 and 1.04 | locus YHR079C, strain IRE1 (second series), stronger effect = lower value 0.987 | locus YHR079C, strain IRE1, stronger effect = lower value 1.04 | locus YHR094C, strain hxt1, stronger effect = lower value 1.01 | locus YHR129C, strain ARP1, stronger effect = lower value 1.02 | locus YHR142W, strain chs7, stronger effect = lower value 1.02 | locus YHR200W, strain rpn10, stronger effect = lower value 1 | locus YIL066C, strain RNR3, stronger effect = lower value 1.01 | locus YIL073C, strain SPO22, stronger effect = lower value 1.02 | locus YIL125W, strain kgd1, stronger effect = lower value 1 | locus YIR030C, strain dcg1, stronger effect = lower value 1 | locus YJL092W, strain hpr5, stronger effect = lower value 1.02 | locus YJL095W, strain BCK1 (second series), stronger effect = lower value 1.02 | locus YJL095W, strain BCK1, stronger effect = lower value 1.03 and 1.02 | locus YJL115W, strain asf1, stronger effect = lower value 1.01 | locus YJL129C, strain trk1, stronger effect = lower value 1.02 | locus YJL134W, strain LCB3, stronger effect = lower value 1.02 | locus YJL154C, strain vps35, stronger effect = lower value 1 | locus YJL164C, strain tpk1, stronger effect = lower value 1.02 | locus YJL166W, strain qcr8, stronger effect = lower value 1.05 | locus YJL168C, strain set2, stronger effect = lower value 1.03 | locus YJL187C, strain SWE1 (second series), stronger effect = lower value 1.01 | locus YJL187C, strain SWE1, stronger effect = lower value 1 | locus YJR043C, strain POL32, stronger effect = lower value 1.01 | locus YJR066W, strain TOR1, stronger effect = lower value 0.909 | locus YKL009W, strain mrt4, stronger effect = lower value 0.996 | locus YKL068W, stronger effect = lower value 0.994 | locus YKL085W, strain MDH1 (second series), stronger effect = lower value 1 | locus YKL085W, strain MDH1, stronger effect = lower value 1 | locus YKL160W, strain elf1, stronger effect = lower value 1.05 | locus YKR001C, strain vps1, stronger effect = lower value 0.991 | locus YKR026C, strain gcn3, stronger effect = lower value 1.01 | locus YKR091W, strain srl3, stronger effect = lower value 1.01 | locus YLL001W, strain dnm1, stronger effect = lower value 1.05 | locus YLL026W, stronger effect = lower value 1.01 | locus YLL041C, strain sdh2, stronger effect = lower value 1 | locus YLR027C, strain aat2, stronger effect = lower value 0.992 | locus YLR039C, strain RIC1, stronger effect = lower value 1.1 | locus YLR058C, strain SHM2, stronger effect = lower value 1.02 | locus YLR102C, strain apc9, stronger effect = lower value 1 | locus YLR113W, strain HOG1, stronger effect = lower value 1.1 | locus YLR221C, strain rsa3, stronger effect = lower value 1.05 | locus YLR258W, strain gsy2, stronger effect = lower value 1.02 | locus YLR262C, strain YPT6 (second series), stronger effect = lower value 1.03 | locus YLR262C, strain YPT6, stronger effect = lower value 1.05 | locus YLR268W, strain sec22, stronger effect = lower value 0.988 | locus YLR320W, strain mms22, stronger effect = lower value 1.07 | locus YLR330W, strain CHS5, stronger effect = lower value 1.01 | locus YLR342W, strain FKS1 (second series), stronger effect = lower value 1.05 | locus YLR342W, strain FKS1, stronger effect = lower value 1.02 | locus YLR357W, strain rsc2, stronger effect = lower value 0.986 | locus YLR370C, strain arc18, stronger effect = lower value 1.02 | locus YLR371W, strain rom2, stronger effect = lower value 1.01 | locus YLR384C, strain iki3, stronger effect = lower value 1.02 | locus YLR418C, strain cdc73, stronger effect = lower value 1.01 | locus YML016C, strain PPZ1, stronger effect = lower value 1.01 | locus YML032C, strain rad52, stronger effect = lower value 1.01 | locus YML120C, strain ndi1, stronger effect = lower value 1.03 | locus YML124C, strain tub3, stronger effect = lower value 0.998 | locus YMR058W, strain fet3, stronger effect = lower value 1.01 | locus YMR078C, strain ctf18, stronger effect = lower value 1.01 | locus YMR125W, strain sto1, stronger effect = lower value 1 | locus YMR129W, stronger effect = lower value 1 | locus YMR205C, strain PFK2, stronger effect = lower value 1.05 | locus YMR223W, strain ubp8, stronger effect = lower value 1.02 | locus YMR231W, strain pep5, stronger effect = lower value 1 | locus YMR263W, strain SAP30, stronger effect = lower value 1.02 | [1] 1.01 | locus YNL067W, strain RPL9B, stronger effect = lower value 1.01 | locus YNL071W, strain lat1, stronger effect = lower value 1.02 | locus YNL183C, strain NPR1, stronger effect = lower value 1 | locus YNL209W, strain ssb2, stronger effect = lower value 1.02 | locus YNL233W, strain BNI4, stronger effect = lower value 1.02 | locus YNL248C, strain rpa49, stronger effect = lower value 0.996 | locus YNL250W, strain rad50, stronger effect = lower value 0.992 | locus YNL271C, strain bni1, stronger effect = lower value 0.995 | locus YNL298W, strain CLA4, stronger effect = lower value 1.02 | locus YNL307C, strain MCK1, stronger effect = lower value 1 | locus YNL322C, strain KRE1 (second series), stronger effect = lower value 1.04 | locus YNL322C, strain KRE1, stronger effect = lower value 1.01 | locus YNR049C, strain mso1, stronger effect = lower value 1.02 | locus YNR052C, strain pop2, stronger effect = lower value 1 | locus YOL006C, strain TOP1, stronger effect = lower value 1.01 | locus YOL012C, strain htz1 0.915 | locus YOL147C, strain pex11, stronger effect = lower value 0.997 | locus YOR001W, strain rrp6, stronger effect = lower value 0.99 | locus YOR061W, strain CKA2, stronger effect = lower value 1.01 | locus YOR069W, strain VPS5, stronger effect = lower value 1.01 | locus YOR070C, strain gyp1, stronger effect = lower value 1.01 | locus YOR080W, strain dia2, stronger effect = lower value 1 | locus YOR083W, strain WHI5, stronger effect = lower value 1.07 | locus YOR106W, strain vam3, stronger effect = lower value 1.04 | locus YOR136W, strain idh2, stronger effect = lower value 0.995 | locus YOR144C, strain elg1, stronger effect = lower value 0.996 | locus YOR184W, strain ser1, stronger effect = lower value 1.03 | locus YOR231W, strain MKK1, stronger effect = lower value 1.07 | locus YOR265W, strain rbl2, stronger effect = lower value 1.01 | locus YOR270C, strain vph1, stronger effect = lower value 1.04 | locus YOR290C, strain snf2, stronger effect = lower value 0.986 | locus YOR316C, strain cot1, stronger effect = lower value 1 | locus YPL051W, strain arl3, stronger effect = lower value 1 | [2] 1.03 | locus YPL078C, strain atp4, stronger effect = lower value 1.02 | locus YPL106C, strain sse1, stronger effect = lower value 1.03 | locus YPL240C, strain hsp82, stronger effect = lower value 1.02 | locus YPL256C, strain CLN2, stronger effect = lower value 1.03 | locus YPR119W, strain clb2, stronger effect = lower value 1 | locus YPR141C, strain kar3, stronger effect = lower value 1.01 | locus YPR163C, strain tif3, stronger effect = lower value 0.989 | locus YPR167C, strain met16, stronger effect = lower value 1 | strain wtn01, stronger effect = lower value 1

— PubChem BioAssay AID1159580 (chemical genetic matrix, 2015)
